Laboratory results: PubChem BioAssay (Tox21)
Records with an inconclusive call do not appear. Calls of active or inactive are those of the source. Unless noted, calls come from the whole dose curve; as a rule, active = well fitted curve in the direction sought with a large enough effect in the repeat runs; inconclusive = weak or mixed curves; inactive = no such curve, though single readings can be large; an effect the other way counts as inactive or inconclusive.

What was measured:
[1] = biological target: Thyrotropin receptor (Homo sapiens) (UniProt P16473); experiment: qHTS assay to identify small molecule agonists of the thyroid stimulating hormone receptor (TSHR) signaling pathway (AID 1224843; calls by dose curve; note: nearly all actives have a fitted effect of over 45% in size)
Thyrotropin receptor (Homo sapiens), sequence (P16473 whole entry, looked up): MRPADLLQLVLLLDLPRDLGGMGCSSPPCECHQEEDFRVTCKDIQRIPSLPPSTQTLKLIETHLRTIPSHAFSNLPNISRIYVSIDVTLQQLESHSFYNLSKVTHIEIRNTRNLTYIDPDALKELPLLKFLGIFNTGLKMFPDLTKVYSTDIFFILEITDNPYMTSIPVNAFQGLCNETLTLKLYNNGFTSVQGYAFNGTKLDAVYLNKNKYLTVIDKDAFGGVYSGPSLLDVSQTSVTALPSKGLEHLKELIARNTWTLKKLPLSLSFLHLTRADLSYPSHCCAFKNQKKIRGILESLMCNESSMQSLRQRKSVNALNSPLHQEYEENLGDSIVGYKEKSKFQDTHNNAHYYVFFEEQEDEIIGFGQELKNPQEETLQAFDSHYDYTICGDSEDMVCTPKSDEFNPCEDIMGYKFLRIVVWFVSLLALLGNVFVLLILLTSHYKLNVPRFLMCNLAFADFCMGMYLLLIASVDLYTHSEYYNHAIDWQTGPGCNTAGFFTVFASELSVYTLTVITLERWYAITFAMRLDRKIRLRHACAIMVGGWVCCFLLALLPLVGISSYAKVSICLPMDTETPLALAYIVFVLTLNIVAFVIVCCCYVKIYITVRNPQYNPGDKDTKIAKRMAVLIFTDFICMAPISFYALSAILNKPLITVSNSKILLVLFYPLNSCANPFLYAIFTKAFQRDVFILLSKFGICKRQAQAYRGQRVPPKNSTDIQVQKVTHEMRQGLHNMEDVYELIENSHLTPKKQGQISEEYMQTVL
Summary of the method: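 HEK293/TSHR, 800 cells/well; cpd 30 min RT; add cAMP-d2 + anti-cAMP-cryptate, 1 h RT; fluorescence read on plate reader. 15-pt titration, n=3.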

[2] = qHTS assay to identify small molecule agonists of the hypoxia (HIF-1) signaling pathway - cell viability counter screen (AID 1224844; calls by dose curve; note: nearly all actives have a fitted effect of over 50% in size)
Summary of the method: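 Viability counter screen: HRE-bla ME-180 cells plated 5 hrs before compound addition, treated 17 hrs at 37C and 5% CO2, then CellTiter-Glo added after the FRET reporter read; luminescence after 30 min.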

[3] = qHTS assay to identify small molecule agonists of H2AX (AID 1224845; active = well fitted activation curve with a large enough effect in the signal ratio in the repeat runs, not every such curve was filed as active; the % refers to the signal ratio)
Summary of the method: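 Wild-type CHO-K1 cells, plated overnight, exposed 3hr at 37C to 15 concentrations (0.76% DMSO final). Lysed, then HTRF anti-pH2AX (S139) cryptate and anti-H2AX-d2 antibodies, 24 hr room temperature; 665/620 nm emission read.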

[4] = qHTS assay to identify small molecule agonists of the hypoxia (HIF-1) signaling pathway (AID 1224846; active = well fitted activation curve with a large enough effect in the signal ratio in the repeat runs, not every such curve was filed as active; the % refers to the signal ratio)
Summary of the method: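 Agonist mode reporter screen. ME-180 cells stably expressing bla under HRE control received test compounds in DMSO for 17 hrs (37C, 5% CO2), and beta-lactamase activity was then detected with the CCF4-AM FRET substrate.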

[5] = qHTS assay to identify small molecule agonists of H2AX - cell viability counter screen (AID 1224847; calls by dose curve; note: top concentration of the series differs between compounds; nearly all actives have a fitted effect of over 30% in size)
Summary of the method: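 We seed wild-type CHO-K1 cells overnight, treat them for 3 hr at 37C with compounds in 15-concentration series, and quantify remaining viability by CellTiter-Glo luminescence.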

[6] = qHTS assay to identify small molecule antagonists of the estrogen related receptor (ERR) signaling pathway from Tox21 library (AID 1224848); note: nearly all actives have a fitted effect of over 50% in size
Summary of the method: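 Compounds dissolved in DMSO are pin-transferred onto ERR reporter cells (2,000 per well) that have settled for 6 h at 37 C. Plates then incubate 18 h at 37 C before ONE-Glo luciferase reagent and a luminescence read 30 min later.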

[7] = qHTS RealTime-Glo MT Cell Viability Assay in HEK293 cells - 32 hour (AID 1224868); note: top concentration of the series differs between compounds; nearly all actives have a fitted effect of over 50% in size
Summary of the method: (§1)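 Quantitative high-throughput screen of the Tox21 10K library in HEK293: cells and RealTime-Glo reagents plated together, compound added at 5 h, luminescence monitored through 40 h at 37 C.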

[8] = A CellTox Green Cytotoxicity Assay to monitor cytotoxicity in HEK293 cells - 0 hour (AID 1224869); note: nearly all actives have a fitted effect of over 50% in size
Summary of the method: (§2)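 Dead-cell fluorescence measured kinetically: asymmetric cyanine dye, HEK293, 600 cells/well, 5 h settle, 23 nL cpd/DMSO, 37 C, reads 0–40 h every 8 h.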

[9] = A CellTox Green Cytotoxicity Assay to monitor cytotoxicity in HEK293 cells - 40 hour (AID 1224871); note: nearly all actives have a fitted effect of over 45% in size
Summary of the method: as §2

[10] = qHTS RealTime-Glo MT Cell Viability Assay in HEK293 cells - 16 hour (AID 1224872)
Summary of the method: as §1

[11] = qHTS RealTime-Glo MT Cell Viability Assay in HepG2 cells - 8 hour (AID 1224873); note: nearly all actives have a fitted effect of over 55% in size
Summary of the method: (§3)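 HepG2 cells (600/well) mixed with RealTime-Glo MT reagent, settled 5 h at 37 C/5% CO2 before compound addition. Nonlytic NanoLuc luminescence from viable-cell prosubstrate reduction read repeatedly during 40 h treatment at 37 C.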

[12] = qHTS RealTime-Glo MT Cell Viability Assay in HEK293 cells - 40 hour (AID 1224874); conditions: RealTime-Glo luminescence; max response: active compounds read low; note: nearly all actives have a fitted effect of over 50% in size
Summary of the method: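 600 HEK293 cells per well, dispensed already mixed with RealTime-Glo MT reagents. Compound dosing came 5 h later. The same wells were read for luminescence at 0, 8, 16, 24, 32 and 40 h of exposure at 37 C.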

[13] = A CellTox Green Cytotoxicity Assay to monitor cytotoxicity in HEK293 cells - 24 hour (AID 1224875); note: nearly all actives have a fitted effect of over 45% in size
Summary of the method: as §2

[14] = qHTS RealTime-Glo MT Cell Viability Assay in HepG2 cells - 32 hour (AID 1224877); note: nearly all actives have a fitted effect of over 55% in size
Summary of the method: (§4)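 Compound treatment began 5 h after plating HepG2 cells (600/well) with NanoLuc luciferase and prosubstrate. Plates stayed at 37 C for 40 h; luminescence was captured at six time points, 0 h through 40 h.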

[15] = A CellTox Green Cytotoxicity Assay to monitor cytotoxicity in HepG2 cells - 24 hour (AID 1224878); note: nearly all actives have a fitted effect of over 45% in size
Summary of the method: (§5)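 First, HepG2 cells (600/well) mixed with reagent were plated; second, after 5 h at 37 C they received compounds via pintool; third, fluorescence was measured at 0 h through 40 h at 8 h intervals.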

[16] = A CellTox Green Cytotoxicity Assay to monitor cytotoxicity in HepG2 cells - 40 hour (AID 1224879); note: nearly all actives have a fitted effect of over 40% in size
Summary of the method: as §5

[17] = qHTS assay to identify small molecule agonists of the estrogen related receptor (ERR) signaling pathway from Tox21 library (AID 1224849; calls by dose curve; note: nearly all actives have a fitted effect of over 15% in size); conditions: ERR reporter cell line, ONE-Glo luciferase, 18 h; at 92.4 µM (top of the series) unless noted
Summary of the method: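 Quantitative HTS in agonist format: NTP ERR cell line, compounds transferred in DMSO after 6 h plating, 18 h incubation at 37 C, ONE-Glo luminescence endpoint.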

[18] = qHTS RealTime-Glo MT Cell Viability Assay in HepG2 cells - 24 hour (AID 1224867); note: nearly all actives have a fitted effect of over 50% in size
Summary of the method: as §4

[19] = qHTS RealTime-Glo MT Cell Viability Assay in HepG2 cells - 40 hour (AID 1224870); note: nearly all actives have a fitted effect of over 50% in size
Summary of the method: as §3

[20] = A CellTox Green Cytotoxicity Assay to monitor cytotoxicity in HepG2 cells - 16 hour (AID 1224876); note: nearly all actives have a fitted effect of over 45% in size
Summary of the method: as §5
% is set by controls: 0 for no effect and ±100 for the full control effect.

CC(C)CC(O)CC(C)C
inactive: Potency [1] | Potency [2] | Potency [3] | outcome [4] | Potency [5] | Potency [6] | Potency [7] | Potency [8] | Potency [9] | Potency [10] | Potency [11] | max response [12] 2.3% | Potency [13] | Potency [14] | Potency [15] | Potency [16]

O=C1CC[C@@H](C(=O)O)N1
inactive: Potency [1] | Potency [2] | Potency [3] | outcome [4] | Potency [5] | Potency [6] | activity change, positive = activation [17] 3.84% [at 42.5 µM] | Potency [18] | Potency [7] | Potency [8] | Potency [19] | Potency [9] | Potency [10] | Potency [11] | max response [12] 0.932% | Potency [13] | Potency [20] | Potency [14] | Potency [15] | Potency [16]

O=C(O)CN1C(=O)c2cccc3cccc(c23)C1=O
inactive: Potency [1] | Potency [2] | Potency [3] | outcome [4] | Potency [5] | Potency [6] | activity change, positive = activation [17] 3.18% [at 42.5 µM] | Potency [18] | Potency [7] | Potency [8] | Potency [19] | Potency [10] | Potency [11] | max response [12] 9% | Potency [13] | Potency [20] | Potency [14] | Potency [15] | Potency [16]

COC(=O)c1sccc1S(N)(=O)=O
inactive: Potency [1] | Potency [2] | Potency [3] | outcome [4] | Potency [5] | Potency [6] | activity change, positive = activation [17] 0.3% | Potency [18] | Potency [7] | Potency [8] | Potency [19] | Potency [9] | Potency [10] | Potency [11] | max response [12] -18.1% | Potency [13] | Potency [20] | Potency [14] | Potency [15]

CCN(CC)CC(=O)Nc1c(C)cccc1C(=O)OC
inactive: Potency [1] | Potency [2] | Potency [3] | outcome [4] | Potency [5] | Potency [18] | Potency [7] | Potency [8] | Potency [19] | Potency [9] | Potency [10] | Potency [11] | max response [12] 0.513% | Potency [13] | Potency [14] | Potency [15] | Potency [16]

O=c1[nH][nH]c(=O)c2cc([N+](=O)[O-])ccc12
inactive: Potency [1] | Potency [2] | Potency [3] | outcome [4] | Potency [5] | Potency [18] | Potency [8] | Potency [19] | Potency [9] | Potency [10] | Potency [11] | max response [12] -11.6% | Potency [13] | Potency [20] | Potency [14] | Potency [15] | Potency [16]

O=CNNC=O
inactive: Potency [1] | Potency [2] | Potency [3] | outcome [4] | Potency [5] | Potency [18] | Potency [7] | Potency [8] | Potency [19] | Potency [10] | Potency [11] | max response [12] 10.2% | Potency [13] | Potency [20] | Potency [14] | Potency [15] | Potency [16]
